Two molecules from PubChem BioAssay AID651845 (Broad Institute, 2012) can be followed below.

Potency and affinity values are given separately. Records with an inconclusive call do not appear. Where a call stands in place of a potency, no number is given. Calls of active or inactive are those of the source.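 Rule for the calls: active = every replicate test called active, with signal dropping and a potency found within twice the top tested dose; inconclusive = replicate test calls disagree with each other; inactive = all replicate tests inactive, including signal rising.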

This test can be described thus: growth inhibition of intracellular T. cruzi, dose response, cell-based, plate reader, dry powder samples (AID 651845). The conditions noted are these: T. cruzi beta-gal in NIH3T3, GalScreen luminescence, 90 h; series mostly up to 16 µM.

For `CNC[C@@H]1Oc2c(NC(=O)c3ccncc3)cccc2C(=O)N(C(C)C)C[C@H]1C`, the molecule was classed as inactive.

Consider `CC(C)N1C[C@H](C)[C@@H](CN(C)C(=O)OC(C)(C)C)Oc2c(C(=O)O)cccc2C1=O`, for which the outcome was inactive.
